Screening results from PubChem.
SRC2 TRFRET art – flags TR-FRET format artefacts in PPARgamma SRC-2 recruitment agonist screen | TR-FRET artefact counter-screen; stronger effect = higher value | TR-FRET ratio at 8 µM | 0.4% of 200,000 active
PPARg SRC-3 ag – agonists of human PPARgamma SRC-3 coactivator recruitment. P37231. biochemical PPARgamma/SRC-3 coactivator recruitment assay. activation, % at 8 µM. 0.26% of 200,000 active; in the data active means activation above about 23%;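 further: 0% = DMSO and 100% = reference agonist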
Target sequence (P37231 whole entry, looked up): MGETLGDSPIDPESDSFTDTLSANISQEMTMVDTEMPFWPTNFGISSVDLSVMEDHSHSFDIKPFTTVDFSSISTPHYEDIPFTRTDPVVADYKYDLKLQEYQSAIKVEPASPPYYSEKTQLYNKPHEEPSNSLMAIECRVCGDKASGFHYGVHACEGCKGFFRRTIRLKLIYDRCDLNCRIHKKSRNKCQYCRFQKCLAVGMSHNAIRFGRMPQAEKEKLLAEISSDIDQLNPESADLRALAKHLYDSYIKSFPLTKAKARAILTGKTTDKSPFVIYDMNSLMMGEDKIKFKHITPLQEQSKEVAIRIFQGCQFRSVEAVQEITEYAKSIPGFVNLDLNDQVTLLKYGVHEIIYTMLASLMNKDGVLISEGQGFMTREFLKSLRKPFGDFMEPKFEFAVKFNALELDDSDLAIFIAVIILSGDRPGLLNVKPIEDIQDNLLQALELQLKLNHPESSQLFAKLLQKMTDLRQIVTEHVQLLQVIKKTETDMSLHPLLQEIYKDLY
SRC3 TRFRET art – TR-FRET artefact, counter-screen to PPARgamma/SRC-3 agonist assay; PPARgamma/SRC-3 format; stronger effect = higher value; 0.39% of 99,000 active; TR-FRET ratio at 8 µM
SRC1 TRFRET art – flags TR-FRET format artefacts in PPARgamma SRC-1 recruitment agonist screen | TR-FRET ratio at 8 µM | TR-FRET detection artefact counter-screen, emission ratio; stronger effect = higher value | 0.34% of 99,000 active; in the data active means TR-FRET ratio above about 2300
PPARg SRC2 recr – agonists of SRC-2 recruitment by human PPARgamma | AID 1032 | 0.34% of 200,000 active | activation, % at 8 µM | P37231 | PPARgamma LBD-SRC-2 recruitment, biochemical; in the data active means activation above about 22%;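 further: 0% = vehicle and 100% = reference agonist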
PPARg SRC1 recr – PPARgamma-driven SRC-1 recruitment agonism | PPARgamma-SRC-1 coactivator recruitment biochemical assay | activation, % at 8 µM | 0.41% of 200,000 active; in the data active means activation above about 19%;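 further: 0% = DMSO and 100% = reference agonist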
An asterisk follows results filed as active; x = not tested or not shown. Most compounds without a hit are left out; they make up all but 0.9% or so of the library. Unless noted, no stated cut-off is given here; in the data, active means TR-FRET ratio above about 2000; inactive means the rest.

SMILES	SRC2 TRFRET art	PPARg SRC-3 ag	SRC3 TRFRET art	SRC1 TRFRET art	PPARg SRC2 recr	PPARg SRC1 recr
CCCCOc1ccc(C(=O)N/C(=C/C=C/c2ccccc2)C(=O)O)cc1	1532	30*	1452	1951	0	7
COc1ccc(OC)c(C2C(C(=O)c3cccs3)=C(O)C(=O)N2c2cc(C)on2)c1 (configuration not stated)	1544	-2	x	x	2	-6
N#Cc1c(-c2ccco2)nc(SCC(=O)Nc2cccc(Cl)c2)[nH]c1=O	2164*	22	x	x	20	18
CC(=O)Nc1ccc(C(=O)Nc2nc(-c3cccnc3)cs2)cc1	1466	1	1482	1713	-5	11
COCc1c(C(=O)OC)nnn1-c1ccccc1	1401	12	x	x	-4	94*
O=C(CCCCCn1c(=S)[nH]c2ccc(N3CCOCC3)cc2c1=O)NCc1ccc(Cl)cc1	1687	8	2786*	2133	6	5
[O-]/C(=C(\C(=S)Nc1ccccc1F)[n+]1ccccc1)c1ccc(-c2ccccc2)cc1	1913	1	1857	2348*	9	1
Cc1ccc(C)c(CN2C(=O)C3CCCN3c3ccc(C#N)cc32)c1 (configuration not stated)	1692	10	x	x	1	0
C=CCn1c(=O)c2ccccc2n2c(SCc3nc(N)nc(Nc4ccccc4C)n3)nnc12	1648	8	x	x	5	22*
COc1ccc(-n2c(=S)[nH]c3c(sc(=S)n3-c3ccccc3)c2=O)c(OC)c1	1700	5	1741	2160	6	4
CCCCc1c(C)nc2ccc(Br)cc2c1SCCC#N	2017*	13	2091*	2268	14	7
COc1ccc2[nH]c3ccccc3c2c1	1426	-5	x	x	8	-3
O=C(Oc1ccc(Cl)c2cccnc12)N1CCCCC1	1472	-3	1816	1483	3	2
CC1CC(C)(C)NC(=S)N1CCCC(=O)N1CCN(c2ccccc2F)CC1 (configuration not stated)	1431	-3	1491	2350*	-6	11
COc1ccc(C(C(=O)NC2CCCC2)N(C(=O)c2snc(-c3ccc(F)cc3)c2N)c2ccc(OC)cc2)cc1 (configuration not stated)	2223*	17	x	x	15	16
O=C(c1cccc(-c2ccc(O)cc2)c1)N1CCN(c2ccc(F)cc2)CC1	1494	3	1456	1543	-1	-1
Fc1ccccc1CSc1nc2ncc(Br)cc2[nH]1	1920	7	x	x	24*	3
O=C(CSc1nnc(-c2ccc(F)cc2)c2ccccc12)Nc1ccccc1	1768	8	2080*	2120	6	11
Cn1c(SCc2cccnc2)nc2c(c1=O)SCC2	2241*	0	1534	1719	21	4
O=C(CC(Nc1ccc(F)cc1)C(=O)OCC(=O)c1cccs1)c1ccccc1 (configuration not stated)	1611	2	1673	1769	4	0
COC(=O)Cn1cc([N+](=O)[O-])nc1C	1534	-6	1652	1766	3	3
Cn1c(=O)c2[nH]c(-c3ccccc3Cl)c(O)c2n(C)c1=O	1382	2	1751	1667	1	-6
CC1(C)CC(=O)C(C=Nc2ccccc2C(=O)O)=C(O)C1	1972*	4	x	x	0	6
C=CCn1c(Cc2cccs2)nnc1SCC(=O)c1ccc(F)cc1	1726	3	x	x	6	21*
CC(C)N(C(=O)CSc1nn2c(=O)c(C(C)(C)C)nnc2s1)c1ccccc1	1419	0	x	x	-6	0
SMILES	SRC2 TRFRET art	PPARg SRC-3 ag	SRC3 TRFRET art	SRC1 TRFRET art	PPARg SRC2 recr	PPARg SRC1 recr
O=C(CSc1nnc(-c2ccc(F)cc2)c2ccccc12)Nc1c(F)cccc1F	1603	-1	1547	1814	17	8
Cc1cc(C)c(NC(=S)N(CCCN2CCOCC2)Cc2cccnc2)c(C)c1	1671	0	1923	1934	6	1
Clc1cccc(Nc2nc(-c3cccnc3)cs2)c1	1525	7	1788	1732	8	7
O=c1c(Cl)c(Nc2cccc(Cl)c2)cnn1-c1nc2ccccc2s1	2092*	4	2400*	2149	5	9
CCOc1ccccc1-c1nc(-c2ccc(NC(=O)Cc3ccccc3OC)cc2)no1	2140*	3	x	x	2	1
COC(=O)c1ccccc1NC(=O)Cc1nc(-c2ccccc2)sc1-c1ccc(C)cc1	1651	4	2243*	1833	-6	7
O=S(=O)(c1ccccc1)N1CCN(c2nc(-c3cccs3)nc3ccccc23)CC1	1678	0	1537	1800	6	2
Cc1ccccc1NC(=S)N(CCCN1CCCCC1)Cc1ccco1	1704	0	1580	1866	-4	-4
